An excerpt weighted towards active compounds, which were near 19% of everything screened.
DT40 TDP1 no CPT – qHTS for Inhibitors of human tyrosyl-DNA phosphodiesterase 1 (TDP1): qHTS in cells in absence of CPT | DT40 Tdp1-/- hTDP1 cells, no CPT, ATP luminescence, 48 h | Potency, µM (titrated, usually from 46.2 µM), for inactives: at the top dose activity change, negative = growth inhibition, usual class: inhibitors | 15% of 420,000 active | AID 686978, 2013; also: nearly all actives have a fitted effect of over 55% in size
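A cellular qHTS used chicken DT40 cells lacking endogenous Tdp1 but carrying stably transfected human TDP1. Compounds were applied without camptothecin, and cell growth kinetics were judged by ATP-dependent luminescence after ≥48 hr.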
KB-V1 MDR tox – kills drug-selected multidrug resistant KB-V1 cells. KB-V1 MDR cells viability, CellTiter-Glo, 72 h. Potency, µM (highest dose often 46.1 µM), usual class: cytotoxic. 3.4% of 400,000 active; also: nearly all actives have a fitted effect of over 60% in size
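Potencies derive from concentration-effect curves fitted to normalized luminescence (CellTiter-Glo) of KB-V1 cells treated for 72 h at 37 degrees C in phenol-red-free DMEM containing 10% FBS.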
KB-3-1 tox – KB-3-1 parental cell cytotoxicity; AID 1347075; KB-3-1 viability, CellTiter-Glo ATP luminescence, 72 h; 1.4% of 400,000 active; Potency, µM (titrated, usually from 46.1 µM), actives largely listed as cytotoxic; also: nearly all actives have a fitted effect of over 60% in size
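Using CellTiter-Glo luminescence, growth of non-resistant KB-3-1 adenocarcinoma cells is assessed 72 h after pin-tool compound addition at 37 °C. Normalized responses across the concentration series yield fitted curves.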
HT1080NT lethal – kills 2HG-producing HT-1080-NT fibrosarcoma cells. Potency, µM (top dose mostly 46.1 µM), without a hit: at the highest dose activity, negative = less viability, usual class: cytotoxic. 1.6% of 360,000 active. HT-1080-NT fibrosarcoma viability, CellTiter-Glo ATP luminescence, 48 h;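 also: NT is the 2HG producing partner of a matched IDH1 knockdown line; 0% = DMSO-treated cells and -100% = media-only wells without cells; nearly all actives have a fitted effect of over 55% in size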
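Luminescent CellTiter-Glo readout after 48 hours of compound exposure at 37 degrees C defined viability of HT-1080-NT cells. Activity was normalized to DMSO wells and cell-free media wells; concentration-response curves were fitted and assigned curve classes.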
DT40 TDP1 CPT – growth inhibition of DT40 Tdp1-/-;hTDP1 cells with camptothecin (screen for TDP1 inhibitors). chicken DT40 Tdp1-/-;hTDP1 cells + 20 nM CPT, ATP luminescence, 48 h. Potency, µM (top dose mostly 46.2 µM), inactives show at the highest dose activity change, negative = growth inhibition, most hits filed as inhibitors. 12% of 420,000 active; also: nearly all actives have a fitted effect of over 55% in size
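Cell growth measured by CellTiter-Glo luminescence after a minimum 48 h, 37 C compound exposure with 20 nM CPT in Tdp1-knockout DT40 cells stably expressing hTDP1, seeded 400/well; qHTS titration format.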
HT1080 IDH1KD tx – HT-1080 IDH1 knockdown cell toxicity (counter line); 2% of 360,000 active; Potency, µM (top dose mostly 46.1 µM), for inactives: at the highest dose activity, negative = toxicity, hits mostly cytotoxic; HT-1080 IDH1 knockdown viability, ATP luminescence, 48 h;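 also: 0% = DMSO wells and -100% = cell-free medium wells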
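IDH1KD HT-1080 cells, 750/well, RPMI + 5% FBS; compound pinned after 2 h settling; 48 h, 37 °C; CellTiter-Glo luminescence; % activity normalised to DMSO and no-cell wells; curves fitted, classed by r2 and efficacy.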
* = called active by the depositor; i = inactive; ? = inconclusive; nt = no result given. Calls follow the shape of the dose curve; as a rule, active = well fitted curve in the direction sought with a large enough effect; inconclusive = small, poorly fitted or top-dose-only effect, or another doubt; inactive = no such curve, though single readings can be large; an effect the other way counts as inactive or inconclusive. Unless noted, % is scaled to controls: 0 for no effect and ±100 for the full control effect; potency is read from the fitted curve at half-maximal effect.

SMILES	DT40 TDP1 no CPT	KB-V1 MDR tox	KB-3-1 tox	HT1080NT lethal	DT40 TDP1 CPT	HT1080 IDH1KD tx
CC(C)n1ncc2c(C(=O)N3CCN(S(=O)(=O)c4cccc(F)c4)CC3)cc(C3CC3)nc21	13.5%	i	i	-3.6%	-1.1%	10.2%
COc1ccc(C)cc1-n1c(SCC(=O)Nc2cc(C)on2)nc2sc(C)c(C)c2c1=O	8.2µM*	i	i	-0.6%	11.6µM*	-16.3%
C=CCOc1ccc(C(c2c(C)n(C)n(-c3ccccc3)c2=O)c2c(C)n(C)n(-c3ccccc3)c2=O)cc1	-29.6%	i	?	-1.4%	-1.3%	-0.7%
COc1cc(C=C(C#N)c2ccc([N+](=O)[O-])cc2)ccc1O	?	i	i	6.1%	?	8.6%
CCc1ccccc1N(CC(=O)NC1CCCC1)C(=O)CNC(=O)c1cccs1	-13.1%	?	i	12.0%	-5.6%	3.1%
Cc1cccc(/C=N/NC(=O)Cn2nnnc2N)n1	-8.9%	?	i	2.4%	0.5%	1.1%
S=C(S)O[C@@H]1C[C@@H]2C[C@H]1[C@@H]1CCC[C@H]21	-21.0%	nt	nt	nt	-29.7%	nt
CCCNC(=O)Cn1c(=O)c2cccn2c2cccnc21	-6.4%	nt	nt	nt	-7.2%	nt
O=C(NCc1cccc(Cl)c1)c1cnn2c1NC(c1ccco1)CC2C(F)(F)F (centres undefined)	16.4µM*	i	i	-23.4%	18.4µM*	?
CCCSCCCNC(=O)c1ccc(Cn2c(=O)c3cccn3c3cccnc32)cc1	-23.5%	nt	nt	nt	1.6%	nt
Cc1nnc(N2CCN(C(=O)NC(C)C)CC2)c2nn(-c3ccccc3)c(C)c12	-0.8%	i	i	nt	-2.9%	nt
O=C(NN1CCCCC1)c1cccc(COc2ccc(Cl)cc2)c1	?	14.6µM*	i	5.7%	?	8.3%
COc1cc(NC(=O)CSc2nc3ncccc3o2)cc(OC)c1	?	i	i	nt	?	nt
Cc1cc(=O)oc2cc(OCC3CC(c4ccc(Br)cc4)=NO3)ccc12 (centres undefined)	16.4µM*	20.6µM*	?	21.9%	?	5.3%
CCOC(=O)[C@]12Cc3c(cc(OC)c(OC)c3OC)[C@H]1N(CCC(=O)OC)C(=O)c1cc(OC)ccc12	16.4µM*	?	?	?	?	?
COC(=O)C(NC(=O)CCc1c(C)nc2c(-c3ccccc3)c(C)nn2c1C)C(C)C (centres undefined)	25.9µM*	i	i	nt	?	nt
O=C(Nc1ccc(N2CCN(C(=O)c3ccco3)CC2)cc1)C(c1ccccc1)c1ccccc1	16.4µM*	?	i	-1.0%	20.6µM*	-5.0%
O=C(CN1C(=O)COc2ccc(S(=O)(=O)N3CCCC3)cc21)NCCc1ccc(Cl)cc1	23.1µM*	nt	nt	nt	?	nt
O=S(=O)(c1ccc(C(F)(F)F)cc1)N1CCN(CCOc2ccccc2)CC1	-16.3%	i	i	-14.6%	-14.3%	-16.4%
Cc1cnc(C(=O)Nc2cccc3cccnc23)cn1	0.0092µM*	?	5.17µM*	?	0.0073µM*	?
Cc1oc(-c2cccc(Br)c2)nc1Cn1c(=O)cc(-c2ccccc2)c2c(C)nn(C)c21	-17.2%	i	i	nt	-1.8%	nt
COc1c(F)c(F)c(C(=O)Nc2ccc(-c3nc4ccccc4[nH]3)cc2)c(F)c1F	4.61µM*	i	i	0.5%	6.51µM*	-2.3%
CCc1nnc(NC(=O)CSc2nnc3c(C)cc4c(C)ccc(C)c4n23)s1	4.61µM*	i	4.11µM*	5.8µM*	3.66µM*	6.51µM*
O=C(COc1ccccc1)Nc1cccc(-c2nc3ccccc3[nH]2)c1	23.1µM*	?	i	?	?	?
COc1ccc(CCNC(=O)Cn2cccc2C(=O)c2ccccc2)cc1OC	-19.8%	?	i	-2.3%	20.0%	17.3%
SMILES	DT40 TDP1 no CPT	KB-V1 MDR tox	KB-3-1 tox	HT1080NT lethal	DT40 TDP1 CPT	HT1080 IDH1KD tx
COc1ccc2[nH]c(C(=O)O)c(CCNC(C)=O)c2c1	6.8%	i	i	10.3%	-2.1%	10.1%
O=S1(=O)c2ccccc2N(Cc2ccccc2Cl)c2ccccc21	?	i	i	nt	?	nt
Cc1ccccc1N1CCN(C(=O)c2ccc(Oc3ccc(C(F)(F)F)cn3)cc2)CC1	12.6µM*	i	i	4.3%	8.91µM*	-4.0%
O=Cc1ccccc1C=O	?	nt	nt	nt	9.44µM*	nt
O=C(Nc1ccc(N2CCOCC2)cc1Cl)C1CCN(C(=O)OCc2ccccc2)CC1	16.4µM*	i	i	?	?	?
COCC(=O)Nc1cc(C(=O)N2CCSCC2)cc2nc(-c3ccccc3)n(C)c12	-2.8%	nt	nt	nt	1.2%	nt
CCN(CC)c1ccc(NC(=O)c2cccc(F)c2)c(C)c1	3.26µM*	?	5.8µM*	?	4.61µM*	16.4µM*
CCN(CC)C(=O)c1sc2c(c1C)c(=O)n(-c1ccc(C)c(C)c1)c(=O)n2CC(=O)Nc1ccc(OC)cc1OC	?	?	i	nt	?	nt
CC(C)CCNC(=O)C(=O)Nc1ccccc1	-16.7%	i	i	?	-2.3%	13.6%
CCOc1ccc(NS(=O)(=O)c2ccc(C(=O)NCCCN3CCCC3=O)cc2)cc1	18.4µM*	i	?	-2.4%	?	-2.4%
Cc1ccc(CNS(=O)(=O)c2ccc3c(c2)CC(C)N3C(=O)C2CCC2)cc1 (centres undefined)	20.6µM*	i	i	nt	?	nt
CCC(=O)N1c2ccccc2CC1C(=O)NCc1ccccc1C (centres undefined)	-4.0%	i	i	nt	-12.7%	nt
COC(=O)c1ccc(NC(=O)CSC2=NCCN2)cc1	14.6µM*	?	?	?	?	-24.4%
CCN(CC)CCCNC(=O)c1ccc(Cn2c(SCc3ccccc3)nc3cccnc32)cc1	?	i	i	nt	?	nt
CCOc1ccc(NC(=O)C(C)n2c(=O)cc(-c3ccccc3)c3c(C)nn(C)c32)cc1 (centres undefined)	-7.0%	i	i	nt	-5.0%	nt

Screening results as filed in PubChem BioAssay.
